# High-throughput results as filed in PubChem BioAssay.
# LEDGF integ inh: blockers of LEDGF/p75-dependent integrase strand transfer – biochemical, TR-FRET, high throughput, primary screen; hit rate 0.64% among 370,000; HIV-1 integrase (with human LEDGF/p75); inhibition, % at 3.7 µM; TR-FRET IN-LEDGF/p75 DNA integration, Eu/Cy5;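 active = inhibition above the screen-wide mean plus 3 SD, cut at about 13% in these data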;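 also: signal is the Cy5 over europium emission ratio at 671 and 618 nm; 0% = plate median of compound wells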
# UHRF1 MBD2 ctr: UHRF1 methylated DNA binding inhibitors, primary screen, counter-screen for MBD2 inhibitor project, biochemical, TR-FRET, human UHRF1, single concentration; hit rate 0.75% among 370,000; UHRF1 binding to methylated oligo; E3 ubiquitin-protein ligase UHRF1 (Homo sapiens), Q96T88; inhibition, % at 4.4 µM; AID 687016, 2013; in the data active = inhibition above about 21%;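 also: UHRF1 SRA domain binding a hemimethylated CpG hairpin DNA probe; 0% = median of test compound wells and 100% = reference inhibitor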
# Target sequence (Q96T88 whole entry, looked up, the tested form may be a part): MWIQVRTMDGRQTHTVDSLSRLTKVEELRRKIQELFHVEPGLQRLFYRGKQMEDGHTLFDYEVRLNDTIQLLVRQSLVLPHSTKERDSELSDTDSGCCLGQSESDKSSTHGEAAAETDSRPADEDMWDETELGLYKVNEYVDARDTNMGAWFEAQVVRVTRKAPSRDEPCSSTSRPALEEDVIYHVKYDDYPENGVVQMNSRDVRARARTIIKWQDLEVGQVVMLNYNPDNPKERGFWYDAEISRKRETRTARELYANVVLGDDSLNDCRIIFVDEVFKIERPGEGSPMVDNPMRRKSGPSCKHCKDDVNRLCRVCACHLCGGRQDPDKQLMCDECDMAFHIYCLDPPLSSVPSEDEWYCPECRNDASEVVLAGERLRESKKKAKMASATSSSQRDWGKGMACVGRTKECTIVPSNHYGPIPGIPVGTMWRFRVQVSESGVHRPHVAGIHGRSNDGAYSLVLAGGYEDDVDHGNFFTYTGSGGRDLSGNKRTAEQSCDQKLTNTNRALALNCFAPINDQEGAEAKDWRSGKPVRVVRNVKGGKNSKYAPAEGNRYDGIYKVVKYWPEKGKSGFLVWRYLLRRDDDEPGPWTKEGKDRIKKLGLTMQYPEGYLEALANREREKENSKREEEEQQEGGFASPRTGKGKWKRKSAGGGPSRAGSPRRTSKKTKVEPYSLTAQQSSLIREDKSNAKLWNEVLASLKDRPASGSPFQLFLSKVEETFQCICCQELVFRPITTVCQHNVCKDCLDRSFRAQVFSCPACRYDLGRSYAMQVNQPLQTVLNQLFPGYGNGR
# PLC-beta3 inh: human PLC-beta3 inhibitors, primary screen, biochemical, fluorescence; 1-phosphatidylinositol 4,5-bisphosphate phosphodiesterase beta-3 (Homo sapiens), Q01970; Purified PLC-beta3, fluorogenic substrate; inhibition, % at 12.2 µM; hit rate 0.18% among 370,000; in the data active = inhibition above about 11%;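 also: 0% = median of compound wells on plate and 100% = full blocker control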
# MBD2 DNA inh: inhibitors of MBD2 binding to methylated DNA, primary screen, biochemical, TR-FRET, DNA-binding domain, human; MBD2 binding to methylated oligonucleotide; inhibition, % at 4.4 µM; hit rate 0.31% among 370,000; in the data active = inhibition above about 13%
# PLC-gamma1 inh: PLC-gamma1 enzyme inhibitors, primary screen, biochemical, fluorescence, purified enzyme; 1-phosphatidylinositol 4,5-bisphosphate phosphodiesterase gamma-1 (Homo sapiens), P19174; inhibition, % at 12.2 µM; fluorogenic substrate; hit rate 0.84% among 370,000; AID 720700, 2013; in the data active = inhibition above about 9.5%
# IN multimer up: HIV-1 IN multimer formation enhancers, counter-screen for LEDGF/p75 integration inhibitor project, biochemical, TR-FRET | shares compounds with LEDGF integ inh | TR-FRET HIV-1 integrase multimerization | hit rate 17% among 2,000 | activation, % at 7.7 µM | AID 1053131, 2014; in the data active = activation above about 8.9%
# TRFRET interf: TR-FRET optical interference artefacts, confirmation, artefact control for LEDGF/p75-dependent integration inhibitor project, biochemical, HIV-1 IN multimerization; inhibition, % at 7.7 µM; AID 1053135, 2014; TR-FRET optical interference counterscreen; shares compounds with LEDGF integ inh; 2,000 tested, under 10 active;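 active = inhibition above the mean over all tested compounds plus 3 SD, which no compound reached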;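 also: 0% = integrase with antibodies and DMSO and 100% = antibodies without integrase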
# IN-LEDGF confirm: inhibitors of HIV-1 IN-LEDGF/p75 DNA integration, confirmation, biochemical, TR-FRET | hit rate 36% among 2,000 | inhibition, % at 3.7 µM | AID 1053136, 2014 | shares compounds with LEDGF integ inh | TR-FRET LEDGF/p75-dependent HIV-1 integration; in the data active = inhibition above about 14%
# Starred values were filed as active, the others as inactive; i = inactive; / = not tested or not shown. Sampled rows, rich in hits. Any-hit rate of the full collection: about 2.4%.
SMILES,LEDGF integ inh,UHRF1 MBD2 ctr,PLC-beta3 inh,MBD2 DNA inh,PLC-gamma1 inh,IN multimer up,TRFRET interf,IN-LEDGF confirm
CCOc1ccc(-n2c(COc3ccc(Cl)cc3)nnc2SCC(=O)Nc2ccc(OCc3ccccc3)cc2)cc1,1,2,4,3,0,/,/,/
O=C(C(=Cc1ccccc1)CN1CCCCC1)c1ccccc1,19*,3,2,-1,5,1,-4,2
CCC(C(=O)Nc1ccccn1)c1ccccc1 (stereo not drawn),14*,-1,-6,7,2,0,-1,13
O=C1C=C(Nc2ccccc2O)c2ccccc2C1=O,28*,-8,-38,-29,-32,19*,-66,37*
CC(=O)Nc1ccc(Oc2cnccn2)cc1,29*,-2,2,1,0,-3,17,3
CC1(C)CC(=O)C2=C(C1)Oc1ncn(CCCn3ccnc3)c(=N)c1C2c1ccccc1 (stereo not drawn),88*,1,-3,0,0,0,0,0
CCCCCCCCN1CCS(=O)(=O)N(Cc2ccc(OC)cc2)C(C(=O)OC)C1 (stereo not drawn),-1,-1,3,-3,-2,/,/,/
COc1ccc(C2C(C#N)=C(N)Oc3cc(N)ccc32)cc1 (stereo not drawn),18*,-3,-98,4,-99,-1,5,-5
COc1ccc(-c2nnc(SCc3c(F)cccc3F)n2N)cc1,-1,2,3,-7,-2,/,/,/
CN(C)c1ccc(N2C(=O)CSC2=S)cc1,21*,0,-5,1,0,2,-12,6
O=C(OCC#CCSc1nnc(-c2cccc(F)c2)o1)c1ccc(F)cc1,1,-3,0,0,1,/,/,/
CCCCN1C[C@@H](COCc2ccccc2)Oc2cc(F)ccc2S1(=O)=O,-3,5,-3,0,-1,/,/,/
COc1cc2c3nnc(-c4ccc(F)cc4)c-3cn(Cc3ccccc3)c2cc1OC,31*,4,i,-4,i,-1,5,-5
C(=C\n1nnc2ccccc21)/c1ccc[nH]1,27*,7,-31,7,-19,4,-22,37*
CC(C)C[C@H]1COc2cccc(N3CCSCC3)c2S(=O)(=O)N1C,4,5,4,1,0,/,/,/
COC(=O)CSc1ncnc2c(C)csc12,45*,5,7,1,3,1,-5,3
CN(Cc1ccccc1)C(=O)[C@@H]1CCCN1,3,-3,3,-3,3,/,/,/
CCCCCCSc1ccc([C@H]2N[C@@](C)(C(=O)OC)[C@H]3C(=O)N(CC)C(=O)[C@@H]23)cc1,15*,0,1,3,1,0,-1,-3
Cc1c(NC(=O)C2CCCN(S(=O)(=O)c3cccc4ccccc34)C2)c(=O)n(-c2ccccc2)n1C (stereo not drawn),6,-3,0,-7,1,/,/,/
O=C(/C=C/c1ccccc1)Nc1scc(-c2ccccc2)c1C(=O)O,16*,-4,-60,3,-37,1,-6,12
O=c1[nH]c2cc3c(cc2cc1CN(Cc1cccnc1)Cc1nnnn1Cc1ccco1)OCCO3,39*,34*,-282,11,-192,14*,-72,28*
COc1ccc(CN2CCN(c3ncccn3)CC2)c(OC)c1,-2,0,2,-3,0,/,/,/
COC(=O)C1CN(Cc2ccc(F)cc2)CCS(=O)(=O)N1Cc1cn(Cc2ccc(Cl)cc2)nn1 (stereo not drawn),0,8,1,6,2,/,/,/
COc1ccccc1Nc1nc(N)nc(CN2CCC(Cc3ccccc3)CC2)n1,15*,9,-16,10,2,0,2,6
Cc1cc(C(=O)COc2cccc([N+](=O)[O-])c2)c(C)n1C1CC1,-1,0,-5,2,1,/,/,/
SMILES,LEDGF integ inh,UHRF1 MBD2 ctr,PLC-beta3 inh,MBD2 DNA inh,PLC-gamma1 inh,IN multimer up,TRFRET interf,IN-LEDGF confirm
NC(=S)NN=Cc1nccc2c(N)cccc12,20*,-8,-7,-12,-6,15*,-75,17*
COc1cc(C2C(C#N)=C(N)Oc3cc(C)oc(=O)c32)cc2c1OCO2 (stereo not drawn),20*,42*,-11,9,-8,3,-14,14*
COC(=O)C1CN(Cc2ccc(C)cc2)CCS(=O)(=O)N1Cc1cn(Cc2ccccc2)nn1 (stereo not drawn),8,11,2,-3,1,/,/,/
CCOC(=O)C1=C(O)/C(=C/c2ccc(CNC(=O)C(=O)Nc3ccc(C)cc3)o2)N=C1C,35*,8,-48,0,-37,1,-3,11
O=C(CCN1C(=O)C2C3C=CC(C3)C2C1=O)NCCc1ccccc1Cl (stereo not drawn),0,2,2,-4,0,/,/,/
Cc1ccc(O)c(N=Cc2cc(Cc3ccccc3)cc([N+](=O)[O-])c2O)c1,19*,-6,-5,-16,7,3,-15,46*
O=C(/C=C/c1ccc(O)cc1)c1ccc(NC2=C(N3CCCCC3)C(=O)c3ccccc3C2=O)cc1,15*,9,-35,-5,-35,4,-13,30*
O=C(NCc1cnc2ccccn12)C1CCC(=O)N(Cc2ccccc2F)C1 (stereo not drawn),17*,-1,-10,-1,-5,0,2,-5
COC(=O)[C@H](CC(C)C)N(Cc1cn(Cc2ccc(C)cc2)nn1)S(=O)(=O)c1ccc(F)cc1Br,0,17,4,12,4,/,/,/
CC1CN(C(=O)c2nn(C)cc2[N+](=O)[O-])CC(C)O1 (stereo not drawn),42*,1,0,1,-4,-1,3,1
O=C(COC(=O)c1n[nH]c(=O)c2ccccc12)Nc1ccccc1F,14*,-1,-2,-3,0,0,-2,-1
COC(=O)C1=C(N)Oc2cc(C)n(Cc3cccnc3)c(=O)c2C1c1cc(OC)ccc1OC (stereo not drawn),-3,1,0,0,-3,/,/,/
